This is an account of results in PubChem BioAssay (NCI).

Where “and” joins values, the source holds several entries; their conditions need not be identical. Identical values can stand only once. About 83,000 compounds went through this panel and 20% of them were active in at least one assay; those are over-represented in the sample as a whole.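 Compound tested at a single concentration for 48 hours in 96-well plates; a percent growth value below 10 was scored as active.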 Calls of active or inactive are those of the source.

For one assay, the system named is NCI-H23 lung. Put plainly: NCI-60 one-dose screen, 48 h (100 = growth as untreated, 0 = no growth, -100 = all killed). The settings on record: 0.0025 µM. Here is the method:
Growth inhibition of the NCI-H23 human Non-Small Cell Lung tumor cell line is measured as a screen for anti-cancer activity. Cells are grown in 96 well plates and exposed to the test compound for 48 hours. Compounds are tested at a single concentration, which is 10^-5 M for most compounds. The reported endpoint is percent growth (GI% or GIPRCNT), where numbers from 0 - 100% represent growth inhibition, and numbers from -100% - 0 represent cell death. For example, a value of 40 represents 60% growth inhibition. A value of 0 means no net growth occurred over the course of the experiment. A value of -40 indicates 40% of cells at the beginning of the experiment died by the end of the experiment. A value of -100 means all cells are dead at the end of the experiment.
NCI-60 Human Tumor Cell Lines Screen was performed using the standard one-dose NCI protocol, which is described in more detail at https://dtp.cancer.gov/discovery_development/nci-60/default.htm.
Compounds with GIPRCNT values below 10 were considered active. Activity score was based on GIPRCNT using the following formula: […]
Score is 0 for GIPRCNT values of 100 or above, 50 for GIPRCNT values of 0, and 100 for GIPRCNT values of -100.
Consider `COc1cccc2c1C(=O)c1c(O)c3c(c(O)c1C2=O)C[C@@](O)(C(=O)CO)C[C@@H]3OC1CC(N)C(O)C(C)O1` (stereo not given in full), for which the growth is 90% (inactive).

The same assay, now with this note: 1 µM.
For the compound `COc1cccc2c1C(=O)c1c(O)c3c(c(O)c1C2=O)C[C@@](O)(C(=O)CO)C[C@@H]3OC1CC(N)C(O)C(C)O1` (stereo not given in full), the growth is 28.2% (inactive).

The same assay, now with this note: 2.5 µM.
Take `COc1cccc2c1C(=O)c1c(O)c3c(c(O)c1C2=O)C[C@@](O)(C(=O)CO)C[C@@H]3OC1CC(N)C(O)C(C)O1` (stereo not given in full): the growth was 33.1% (inactive).

The same assay, now with this note: 10 µM.
With `CS(=O)(=O)OC1CC(n2ccc(=O)[nH]c2=O)OC1COC(c1ccccc1)(c1ccccc1)c1ccccc1` (stereo not given), the growth was 106% (inactive).

On to `CCCCCCCCCCSC(=N)N`, for which the growth is 87.4% (inactive).

Take `NC1=C(Cl)C(=O)c2ccccc2C1=O`: the growth is 40.7% (inactive).

Take `Nc1c2ccccc2nc2ccccc12`: the growth was 11.5% (inactive) and 41.9% (inactive) and 38.5% (inactive).

In the case of `CCN1/C(=C/C=C/C=C/c2sc3ccccc3[n+]2CC)Sc2ccccc21`, the growth is -22.8% (active).

As to `COc1cccc2c1C(=O)c1c(O)c3c(c(O)c1C2=O)C[C@@](O)(C(=O)CO)C[C@@H]3OC1CC(N)C(O)C(C)O1` (stereo not given in full), the growth was 33.3% (inactive).

Consider `CC(C)(C)CC(C)(C)c1ccc(OCCO)cc1`, for which the growth is 106% (inactive).

On to `CCCCCCCCCCCC[N+](C)(C)Cc1ccccc1`, for which the growth is 23.8% (inactive).

On to `Nc1nc(=S)c2ncn(C3OC(CO)C(O)C3O)c2[nH]1` (stereo not given), for which the growth was 102% (inactive) and 25.8% (inactive).

`CN(C)C(=S)SC(=S)N(C)C`: the growth is 92.1% (inactive) and 108% (inactive).

On to `O=C(/C=C/c1ccccn1)c1ccccc1`, for which the growth is 83.8% (inactive).

On to `CC(=O)OCC(OC(C)=O)C(OC(C)=O)C(OC(C)=O)C(OC(C)=O)C(/C=N/Nc1ccccc1)=N/Nc1ccccc1` (stereo not given), for which the growth is 79.9% (inactive).

Take `O=C(Nc1ccc(C(=O)O)c(O)c1)c1ccccc1`: the growth was 104% (inactive) and 97.9% (inactive).

Take `CC[N+](CC)=c1ccc2nc3c(cc(N)c4ccccc43)oc-2c1`: the growth is -41.8% (active).

With `CSC1SCC2C(=O)N(C)C(C(C)C)C(=O)OCC(NC(=O)c3cnc4ccccc4n3)C(=O)NC(C)C(=O)N(C)C1C(=O)N(C)C(C(C)C)C(=O)OCC(NC(=O)c1cnc3ccccc3n1)C(=O)NC(C)C(=O)N2C` (stereo not given), the growth is -28.2% (active).

With `Clc1cc(Cl)c(Cl)nn1`, the growth is 105% (inactive).

Regarding `OC(CN1CCCC2CCCCC21)c1cc2ccccc2c2ccccc12` (stereo not given), the growth is 12.6% (inactive).

In the case of `CN1CCN(CCCN2c3ccccc3Sc3ccc(C(F)(F)F)cc32)CC1`, the growth is 69.9% (inactive).

Take `Cc1cc(O)c(C(C)C)cc1Cl`: the growth is 106% (inactive).

For the compound `COc1c(O)cc2oc3cc(O)c(CC=C(C)C)c(O)c3c(=O)c2c1CC=C(C)C`, the growth is 54.6% (inactive).

In the case of `O=C1C=CC(=CC=C2C=CN(CCCCCCCCCCCO)C=C2)C=C1`, the growth was 20% (inactive).

On to `O=[N+]([O-])C1=C(c2ccccc2)SC=C(c2ccccc2)S1`, for which the growth is 79.3% (inactive).

For the compound `O=C1C=C(O)c2ccccc2C1=O.[Ag]`, the growth was 91.8% (inactive).

Turning to `CCO/C=C1\SC(=S)N(c2cccc(O)c2)C1=O`, the growth was 106% (inactive).

For `COC1OCC(O)C(O)C1O` (stereo not given), the growth is 98.3% (inactive).

On to `NC(=O)SCC(=O)NNc1ccccc1`, for which the growth was 112% (inactive).

Take `COc1ccc(CC(=O)c2ccc(O)cc2O)cc1`: the growth was 104% (inactive).

`O=C(O)COc1ccc(OCC(=O)O)cc1`: the growth was -0.769% (active).

For the compound `COC(=O)C1C(O)C(C)C(O)C(C)C=C(C)C2=C3C(=C(C)C(=O)c4c(O)c(c(C)c(OC(C)=O)c43)NC(=O)C(C)=C/C=C\C(C)C(O)C(C)C1O)OCO2` (stereo not given), the growth was 107% (inactive).

As to `CO[C@H](C(=O)[C@@H](O)[C@@H](C)O)[C@@H]1Cc2cc3cc(OC4CC(OC5CC(O)C(O)C(C)O5)C(O)C(C)O4)c(C)c(O)c3c(O)c2C(=O)[C@H]1OC1CC(OC2CC(OC3CC(C)(O)C(O)C(C)O3)C(O)C(C)O2)C(O)C(C)O1` (stereo not given in full), the growth was -28.9% (active).

In the case of `NNc1ccc2ccccc2c1`, the growth was 87.9% (inactive) and 94.4% (inactive).

On to `CCCCCCCCCCCCCCCCCCOCC(COP(=O)([O-])OCC[N+](C)(C)C)OC` (stereo not given), for which the growth is 89.1% (inactive).

As to `O=c1ccn(C2CC(O)C(COC(c3ccccc3)(c3ccccc3)c3ccccc3)O2)c(=O)[nH]1` (stereo not given), the growth is 101% (inactive).

`O=C(/C=C/c1cccnc1)c1ccccc1`: the growth is 96.6% (inactive).

On to `OCC1OC(n2cnc3c(=S)nc[nH]c32)C(O)C1O` (stereo not given), for which the growth was 104% (inactive) and 71.8% (inactive).

On to `Oc1ccc(N=Nc2ccccn2)c(O)c1`, for which the growth was 29.2% (inactive).

The same assay, now with this note: 100 µM.
Consider `O=c1ccn(C2CC(O)C(COC(c3ccccc3)(c3ccccc3)c3ccccc3)O2)c(=O)[nH]1` (stereo not given), for which the growth is 69.2% (inactive).
